Test results as given in paper PMC7862700, “An all-to-all approach to the identification of sequence-specific readers for epigenetic DNA modifications on cytosine”.

Assays:
Experiment in all cases: DAPPL (digital affinity profiling via proximity ligation, sequencing); 10 mM Tris-HCl pH 7.5, 50 mM NaCl, 1 mM DTT, 4% glycerol, room temperature, 30 min; GST-TFs on glutathione beads, 16-mer random dsDNA library, 0.1% formaldehyde crosslink after washing; high values mean tight binding
Conditions in all cases: protein: recombinant; tags: N-terminal GST; dsDNA, one strand shown
ETV1 = ETV1 (Homo sapiens, UniProt P50549 1-477)
Sequence of ETV1 (P50549 whole entry, the tested form may be a part): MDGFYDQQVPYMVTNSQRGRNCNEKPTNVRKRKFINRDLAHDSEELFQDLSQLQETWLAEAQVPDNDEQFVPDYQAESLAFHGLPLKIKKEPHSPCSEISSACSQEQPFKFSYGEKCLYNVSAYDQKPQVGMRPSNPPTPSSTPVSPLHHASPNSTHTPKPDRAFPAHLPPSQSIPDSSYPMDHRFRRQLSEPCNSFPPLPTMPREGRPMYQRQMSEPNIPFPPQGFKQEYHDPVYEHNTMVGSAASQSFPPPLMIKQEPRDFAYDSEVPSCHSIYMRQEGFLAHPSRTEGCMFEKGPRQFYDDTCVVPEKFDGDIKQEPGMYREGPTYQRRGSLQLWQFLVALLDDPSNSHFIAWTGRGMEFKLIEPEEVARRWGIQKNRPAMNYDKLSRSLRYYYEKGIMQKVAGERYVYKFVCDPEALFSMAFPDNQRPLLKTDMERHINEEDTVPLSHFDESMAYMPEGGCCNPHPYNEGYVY
Summary of the method: (§1)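 Beads coated with glutathione captured GST-fused human transcription factors that had been expressed in yeast, and the factors were then given DNA barcodes and pooled with a tag-only sample. The pools were incubated with 200 nmole of a random double-stranded 16-mer DNA library in Tris/NaCl/DTT/glycerol buffer for 30 min at room temperature, washed, crosslinked with 0.1% formaldehyde and proximity-ligated with BsaI/T4 ligase at 37 °C for 1 h. PCR amplification and Illumina NextSeq500 sequencing came last. Binding signal is each hexamer's read frequency for a factor divided by its frequency for the tag-only sample.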

ERF = target: T1, ERF (Homo sapiens, UniProt P50548 1-548)
T1 sequence: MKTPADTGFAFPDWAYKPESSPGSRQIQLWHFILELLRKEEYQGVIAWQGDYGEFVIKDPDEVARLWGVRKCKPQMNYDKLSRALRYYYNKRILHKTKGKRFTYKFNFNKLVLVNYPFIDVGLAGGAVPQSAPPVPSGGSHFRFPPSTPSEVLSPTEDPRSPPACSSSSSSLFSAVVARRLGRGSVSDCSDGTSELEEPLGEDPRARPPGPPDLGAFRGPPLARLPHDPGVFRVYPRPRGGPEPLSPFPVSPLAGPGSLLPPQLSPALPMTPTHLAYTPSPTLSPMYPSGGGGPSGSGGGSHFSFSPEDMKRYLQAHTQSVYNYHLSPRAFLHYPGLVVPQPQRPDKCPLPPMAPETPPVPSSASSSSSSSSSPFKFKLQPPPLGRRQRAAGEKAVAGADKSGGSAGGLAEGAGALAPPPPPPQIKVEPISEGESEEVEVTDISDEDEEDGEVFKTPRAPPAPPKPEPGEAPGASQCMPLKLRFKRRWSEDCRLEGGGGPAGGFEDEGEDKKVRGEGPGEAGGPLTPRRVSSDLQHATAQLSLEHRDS
Summary of the method: as §1

ETV3L = target: T2, ETV3L (Homo sapiens, UniProt Q6ZN32 1-361)
T2 sequence: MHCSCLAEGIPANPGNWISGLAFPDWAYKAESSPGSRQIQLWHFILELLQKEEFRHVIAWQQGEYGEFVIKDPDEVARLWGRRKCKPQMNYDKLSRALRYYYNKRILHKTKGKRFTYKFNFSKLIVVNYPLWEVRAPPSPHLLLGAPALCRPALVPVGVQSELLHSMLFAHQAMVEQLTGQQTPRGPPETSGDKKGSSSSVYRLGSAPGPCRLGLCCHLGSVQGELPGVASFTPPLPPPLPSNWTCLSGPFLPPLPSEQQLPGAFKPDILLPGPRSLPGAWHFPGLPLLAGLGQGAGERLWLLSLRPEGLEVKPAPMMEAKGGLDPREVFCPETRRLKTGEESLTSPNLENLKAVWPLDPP
Summary of the method: as §1

ETS2 = target: T3, ETS2 (Homo sapiens, UniProt P15036 1-469)
T3 sequence: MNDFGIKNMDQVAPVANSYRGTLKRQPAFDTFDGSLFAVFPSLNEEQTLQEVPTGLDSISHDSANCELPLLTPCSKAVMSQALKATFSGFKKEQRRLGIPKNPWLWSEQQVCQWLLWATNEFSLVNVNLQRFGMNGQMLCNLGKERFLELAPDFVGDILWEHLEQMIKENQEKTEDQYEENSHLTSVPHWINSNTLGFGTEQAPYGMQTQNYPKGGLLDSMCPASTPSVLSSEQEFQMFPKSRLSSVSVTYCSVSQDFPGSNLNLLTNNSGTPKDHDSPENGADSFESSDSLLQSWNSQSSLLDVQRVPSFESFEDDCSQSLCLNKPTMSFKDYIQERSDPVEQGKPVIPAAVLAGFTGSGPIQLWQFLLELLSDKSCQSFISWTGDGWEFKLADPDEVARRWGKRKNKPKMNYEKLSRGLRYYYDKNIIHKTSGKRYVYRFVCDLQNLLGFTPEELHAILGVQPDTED
Summary of the method: as §1

SPDEF = target: T4, SPDEF (Homo sapiens, UniProt O95238 1-335)
T4 sequence: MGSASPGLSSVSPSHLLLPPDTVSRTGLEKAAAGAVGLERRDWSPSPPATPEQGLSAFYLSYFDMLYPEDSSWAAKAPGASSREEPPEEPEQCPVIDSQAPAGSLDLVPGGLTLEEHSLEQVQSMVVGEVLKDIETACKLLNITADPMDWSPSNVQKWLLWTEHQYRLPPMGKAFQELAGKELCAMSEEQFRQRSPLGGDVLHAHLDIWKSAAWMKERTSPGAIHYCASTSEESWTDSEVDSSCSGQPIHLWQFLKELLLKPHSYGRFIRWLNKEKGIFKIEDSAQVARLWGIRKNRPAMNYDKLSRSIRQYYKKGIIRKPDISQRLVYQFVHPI
Summary of the method: as §1

ETV7 = target: T5, ETV7 (Homo sapiens, UniProt Q9Y603 1-341)
T5 sequence: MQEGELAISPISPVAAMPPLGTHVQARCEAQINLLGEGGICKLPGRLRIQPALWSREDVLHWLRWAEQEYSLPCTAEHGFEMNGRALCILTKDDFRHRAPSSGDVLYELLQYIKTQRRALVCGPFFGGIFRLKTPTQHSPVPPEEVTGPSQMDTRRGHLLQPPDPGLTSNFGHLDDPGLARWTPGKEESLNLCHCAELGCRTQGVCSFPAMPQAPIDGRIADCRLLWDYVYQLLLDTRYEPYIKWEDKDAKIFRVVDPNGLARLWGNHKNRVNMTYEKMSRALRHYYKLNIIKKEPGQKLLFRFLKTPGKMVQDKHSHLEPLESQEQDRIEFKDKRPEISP
Summary of the method: as §1

ELF5 = target: T6, ELF5 (Homo sapiens, UniProt Q9UKW6-2 1-255)
T6 sequence: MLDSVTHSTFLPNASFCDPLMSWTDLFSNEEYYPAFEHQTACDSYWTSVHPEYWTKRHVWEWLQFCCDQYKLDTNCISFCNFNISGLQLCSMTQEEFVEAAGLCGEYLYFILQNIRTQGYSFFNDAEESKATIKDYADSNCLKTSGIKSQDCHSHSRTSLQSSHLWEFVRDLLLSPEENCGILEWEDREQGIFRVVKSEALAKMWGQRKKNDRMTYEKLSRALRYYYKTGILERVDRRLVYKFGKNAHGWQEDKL
Summary of the method: as §1

ETV3 = target: T7, ETV3 (Homo sapiens, UniProt P41162-2 1-143)
T7 sequence: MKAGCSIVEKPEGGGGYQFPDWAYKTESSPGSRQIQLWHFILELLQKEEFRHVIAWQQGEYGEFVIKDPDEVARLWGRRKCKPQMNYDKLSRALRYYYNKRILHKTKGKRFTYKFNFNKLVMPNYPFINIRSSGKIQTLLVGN
Summary of the method: as §1

ETV6 = ETV6 (Homo sapiens, UniProt P41212 1-452)
Sequence of ETV6 (P41212 whole entry): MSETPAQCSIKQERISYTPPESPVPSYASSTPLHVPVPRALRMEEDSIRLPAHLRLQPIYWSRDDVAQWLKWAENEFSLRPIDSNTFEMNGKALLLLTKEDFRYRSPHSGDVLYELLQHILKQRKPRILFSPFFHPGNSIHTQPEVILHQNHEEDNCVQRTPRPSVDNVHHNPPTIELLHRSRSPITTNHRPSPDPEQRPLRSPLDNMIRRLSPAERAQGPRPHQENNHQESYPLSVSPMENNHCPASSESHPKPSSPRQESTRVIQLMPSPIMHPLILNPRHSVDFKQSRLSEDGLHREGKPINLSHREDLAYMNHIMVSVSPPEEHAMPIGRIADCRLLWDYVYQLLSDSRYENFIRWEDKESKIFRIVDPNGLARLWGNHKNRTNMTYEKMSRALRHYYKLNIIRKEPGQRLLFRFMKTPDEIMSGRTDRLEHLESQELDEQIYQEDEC
Summary of the method: as §1

## CCCCTT
ETV1
  binding signal: 1.63 fold enrichment (6-mer frequency, TF over GST control)
ERF
  binding signal: 1.53 fold enrichment (6-mer frequency, TF over GST control)
ETV3L
  binding signal: 1.47 fold enrichment (6-mer frequency, TF over GST control)
ETS2
  binding signal: 1.51 fold enrichment (6-mer frequency, TF over GST control)
SPDEF
  binding signal: 1.5 fold enrichment (6-mer frequency, TF over GST control)
ETV7
  binding signal: 1.56 fold enrichment (6-mer frequency, TF over GST control)
ELF5
  binding signal: 1.64 fold enrichment (6-mer frequency, TF over GST control)
ETV3
  binding signal: 1.51 fold enrichment (6-mer frequency, TF over GST control)
ETV6
  binding signal: 1.51 fold enrichment (6-mer frequency, TF over GST control)
